Reference: the supplement of paper PMC11732987, “Enantioselective OTUD7B fragment discovery through chemoproteomics screening and high-throughput optimisation” (Communications Chemistry, 2025)

Experiments:
Assay in all cases: log2 ratio of Biotin-Ahx-Ub-VS probe labelling (fragment/DMSO); higher = less target engagement (more negative = stronger competition), active = hit call of the paper (q ≤ 0.05, log2 ratio ≤ -1)
Details in all cases: compound concentration: 200 uM; treatment time: 3 h
[1] = biological target: T1, USP42 (UniProt Q9H9J4)
T1 sequence (whole entry): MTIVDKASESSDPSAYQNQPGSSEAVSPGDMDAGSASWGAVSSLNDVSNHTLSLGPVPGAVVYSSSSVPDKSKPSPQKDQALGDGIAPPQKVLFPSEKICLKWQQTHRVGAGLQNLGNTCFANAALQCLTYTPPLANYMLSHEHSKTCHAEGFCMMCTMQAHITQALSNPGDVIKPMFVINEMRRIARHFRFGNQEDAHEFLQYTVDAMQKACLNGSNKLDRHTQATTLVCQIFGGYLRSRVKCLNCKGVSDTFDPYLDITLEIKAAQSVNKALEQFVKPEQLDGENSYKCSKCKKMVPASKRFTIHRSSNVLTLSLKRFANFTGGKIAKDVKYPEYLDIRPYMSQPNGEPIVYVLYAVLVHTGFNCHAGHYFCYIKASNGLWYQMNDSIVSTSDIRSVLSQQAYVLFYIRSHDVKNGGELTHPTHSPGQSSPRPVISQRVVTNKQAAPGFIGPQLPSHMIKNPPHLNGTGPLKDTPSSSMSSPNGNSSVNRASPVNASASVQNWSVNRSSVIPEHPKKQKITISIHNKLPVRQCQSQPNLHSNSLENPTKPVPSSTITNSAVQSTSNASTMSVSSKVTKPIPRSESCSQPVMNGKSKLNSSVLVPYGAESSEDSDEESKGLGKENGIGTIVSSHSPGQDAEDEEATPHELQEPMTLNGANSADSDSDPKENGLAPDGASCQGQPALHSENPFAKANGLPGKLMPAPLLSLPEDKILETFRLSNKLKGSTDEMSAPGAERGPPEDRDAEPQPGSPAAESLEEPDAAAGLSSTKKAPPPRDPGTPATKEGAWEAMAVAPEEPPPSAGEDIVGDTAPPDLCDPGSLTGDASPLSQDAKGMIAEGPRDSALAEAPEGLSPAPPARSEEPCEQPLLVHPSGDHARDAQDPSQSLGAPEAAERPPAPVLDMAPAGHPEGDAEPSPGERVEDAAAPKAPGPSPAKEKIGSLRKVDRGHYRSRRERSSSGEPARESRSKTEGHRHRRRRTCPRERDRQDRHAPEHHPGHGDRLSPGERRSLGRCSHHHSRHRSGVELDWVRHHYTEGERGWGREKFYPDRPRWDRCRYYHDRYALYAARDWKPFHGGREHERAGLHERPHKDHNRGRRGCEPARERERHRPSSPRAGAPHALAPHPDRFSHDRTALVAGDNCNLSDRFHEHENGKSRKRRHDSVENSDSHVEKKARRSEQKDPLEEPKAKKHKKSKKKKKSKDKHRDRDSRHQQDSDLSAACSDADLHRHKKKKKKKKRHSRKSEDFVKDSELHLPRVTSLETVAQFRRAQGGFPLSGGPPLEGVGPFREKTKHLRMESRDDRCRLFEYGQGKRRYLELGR
Outline: (§1)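 Labelled DUBs from HEK293T lysate were NeutrAvidin-enriched, digested with LysC and trypsin, and run by diaPASEF LC-MS/MS. Before that, each 495 µg sample in Tris/CHAPS/IGEPAL buffer with protease inhibitors was treated in triplicate with fragment at 200 µM or vehicle for 3 h, then with Biotin-Ahx-Ub-VS at 0.5 µM final for 1 h. Values are average log2 ratios of fragment over vehicle by unpaired t-test, based on global-median-normalised Spectronaut label-free quantities from proteins with ≥2 unique peptides.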

[2] = biological target: USP46 (UniProt P62068)
Outline: as §1

[3] = biological target: T2, USP47 (UniProt Q96K76)
T2 sequence (whole entry): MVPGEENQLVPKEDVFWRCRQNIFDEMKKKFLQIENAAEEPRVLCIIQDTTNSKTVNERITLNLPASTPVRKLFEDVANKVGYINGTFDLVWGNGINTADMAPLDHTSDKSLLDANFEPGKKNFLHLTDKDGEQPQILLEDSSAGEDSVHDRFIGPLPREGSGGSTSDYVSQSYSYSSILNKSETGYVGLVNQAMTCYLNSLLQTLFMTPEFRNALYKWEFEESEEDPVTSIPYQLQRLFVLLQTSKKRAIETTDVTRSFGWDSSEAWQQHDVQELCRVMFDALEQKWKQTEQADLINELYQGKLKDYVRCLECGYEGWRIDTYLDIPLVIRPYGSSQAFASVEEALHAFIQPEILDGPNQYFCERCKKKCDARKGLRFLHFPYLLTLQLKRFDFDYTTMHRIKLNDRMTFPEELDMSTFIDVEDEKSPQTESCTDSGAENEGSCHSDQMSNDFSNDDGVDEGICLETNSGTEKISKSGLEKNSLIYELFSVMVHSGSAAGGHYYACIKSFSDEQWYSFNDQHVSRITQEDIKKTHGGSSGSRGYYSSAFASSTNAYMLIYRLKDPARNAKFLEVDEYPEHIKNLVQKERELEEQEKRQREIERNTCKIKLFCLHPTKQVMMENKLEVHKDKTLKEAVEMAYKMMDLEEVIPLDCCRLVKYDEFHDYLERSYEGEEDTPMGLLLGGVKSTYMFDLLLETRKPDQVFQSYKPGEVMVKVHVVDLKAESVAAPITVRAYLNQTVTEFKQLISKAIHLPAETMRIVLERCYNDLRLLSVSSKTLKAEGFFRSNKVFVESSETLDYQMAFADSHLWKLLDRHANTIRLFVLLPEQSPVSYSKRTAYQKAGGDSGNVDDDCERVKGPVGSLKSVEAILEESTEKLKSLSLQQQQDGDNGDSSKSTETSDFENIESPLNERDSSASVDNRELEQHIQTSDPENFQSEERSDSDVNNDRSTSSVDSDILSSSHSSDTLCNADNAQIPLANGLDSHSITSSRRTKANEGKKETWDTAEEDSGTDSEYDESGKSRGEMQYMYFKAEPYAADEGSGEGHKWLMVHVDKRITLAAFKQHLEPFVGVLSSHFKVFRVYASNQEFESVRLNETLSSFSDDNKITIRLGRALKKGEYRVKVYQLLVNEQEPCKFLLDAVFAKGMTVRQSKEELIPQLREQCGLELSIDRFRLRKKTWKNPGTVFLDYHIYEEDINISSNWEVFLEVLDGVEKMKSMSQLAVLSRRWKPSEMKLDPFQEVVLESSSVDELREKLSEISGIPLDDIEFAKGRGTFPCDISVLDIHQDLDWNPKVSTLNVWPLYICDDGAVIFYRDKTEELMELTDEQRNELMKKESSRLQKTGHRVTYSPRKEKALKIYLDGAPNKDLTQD
Outline: as §1

[4] = biological target: T3, USP48 (UniProt Q86UV5)
T3 sequence (whole entry): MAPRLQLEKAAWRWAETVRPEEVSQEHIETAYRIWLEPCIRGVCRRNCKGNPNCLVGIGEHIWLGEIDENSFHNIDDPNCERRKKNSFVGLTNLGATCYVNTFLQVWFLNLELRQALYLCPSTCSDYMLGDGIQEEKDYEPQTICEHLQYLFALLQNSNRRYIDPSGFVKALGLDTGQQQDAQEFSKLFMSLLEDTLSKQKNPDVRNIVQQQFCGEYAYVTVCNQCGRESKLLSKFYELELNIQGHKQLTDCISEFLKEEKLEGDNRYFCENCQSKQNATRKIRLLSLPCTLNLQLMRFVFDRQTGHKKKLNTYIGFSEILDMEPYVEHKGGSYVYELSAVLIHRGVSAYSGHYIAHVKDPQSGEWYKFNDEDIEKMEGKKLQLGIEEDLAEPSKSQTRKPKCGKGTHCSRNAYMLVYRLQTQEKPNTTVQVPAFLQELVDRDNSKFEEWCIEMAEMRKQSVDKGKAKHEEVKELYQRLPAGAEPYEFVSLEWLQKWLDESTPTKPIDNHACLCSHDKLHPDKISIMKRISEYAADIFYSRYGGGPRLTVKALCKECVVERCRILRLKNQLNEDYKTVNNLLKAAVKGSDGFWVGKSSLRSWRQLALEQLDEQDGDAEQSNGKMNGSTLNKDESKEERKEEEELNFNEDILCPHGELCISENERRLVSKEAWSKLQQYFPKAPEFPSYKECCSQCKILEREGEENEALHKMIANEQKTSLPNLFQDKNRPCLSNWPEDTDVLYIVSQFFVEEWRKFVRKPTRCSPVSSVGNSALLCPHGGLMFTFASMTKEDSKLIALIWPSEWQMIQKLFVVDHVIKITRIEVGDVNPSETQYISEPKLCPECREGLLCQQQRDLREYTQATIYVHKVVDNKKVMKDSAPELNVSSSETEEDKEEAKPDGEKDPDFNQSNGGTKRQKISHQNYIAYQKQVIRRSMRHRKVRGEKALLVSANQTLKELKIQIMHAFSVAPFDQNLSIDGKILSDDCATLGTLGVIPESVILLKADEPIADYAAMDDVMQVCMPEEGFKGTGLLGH
Outline: as §1

[5] = biological target: T4, USP5 (UniProt P45974)
T4 sequence (whole entry): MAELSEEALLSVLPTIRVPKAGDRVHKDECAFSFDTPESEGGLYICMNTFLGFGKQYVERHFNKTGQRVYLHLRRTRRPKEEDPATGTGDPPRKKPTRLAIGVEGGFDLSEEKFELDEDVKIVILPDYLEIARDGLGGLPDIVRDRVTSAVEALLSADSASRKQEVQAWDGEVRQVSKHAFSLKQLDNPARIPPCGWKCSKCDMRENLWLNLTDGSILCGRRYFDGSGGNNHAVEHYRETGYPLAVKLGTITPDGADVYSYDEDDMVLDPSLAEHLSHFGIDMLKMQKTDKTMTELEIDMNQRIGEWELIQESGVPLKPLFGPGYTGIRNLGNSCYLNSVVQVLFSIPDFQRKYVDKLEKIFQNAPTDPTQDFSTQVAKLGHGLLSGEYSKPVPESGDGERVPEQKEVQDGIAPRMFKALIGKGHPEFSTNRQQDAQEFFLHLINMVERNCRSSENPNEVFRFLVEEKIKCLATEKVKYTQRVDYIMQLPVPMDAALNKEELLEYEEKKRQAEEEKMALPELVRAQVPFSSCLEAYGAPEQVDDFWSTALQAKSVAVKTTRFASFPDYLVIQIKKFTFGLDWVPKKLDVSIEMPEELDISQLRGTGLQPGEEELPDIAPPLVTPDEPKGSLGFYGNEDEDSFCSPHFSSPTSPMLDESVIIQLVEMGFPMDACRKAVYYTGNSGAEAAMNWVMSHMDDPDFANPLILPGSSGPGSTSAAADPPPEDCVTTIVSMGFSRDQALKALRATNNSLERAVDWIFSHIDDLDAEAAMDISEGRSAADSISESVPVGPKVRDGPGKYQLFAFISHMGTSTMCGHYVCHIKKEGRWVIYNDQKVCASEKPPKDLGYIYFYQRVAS
Outline: as §1

[6] = biological target: USP54 (UniProt Q70EL1)
Outline: as §1

[7] = biological target: USP7 (UniProt Q93009)
Outline: as §1

[8] = biological target: T5, USP8 (UniProt P40818)
T5 sequence (whole entry): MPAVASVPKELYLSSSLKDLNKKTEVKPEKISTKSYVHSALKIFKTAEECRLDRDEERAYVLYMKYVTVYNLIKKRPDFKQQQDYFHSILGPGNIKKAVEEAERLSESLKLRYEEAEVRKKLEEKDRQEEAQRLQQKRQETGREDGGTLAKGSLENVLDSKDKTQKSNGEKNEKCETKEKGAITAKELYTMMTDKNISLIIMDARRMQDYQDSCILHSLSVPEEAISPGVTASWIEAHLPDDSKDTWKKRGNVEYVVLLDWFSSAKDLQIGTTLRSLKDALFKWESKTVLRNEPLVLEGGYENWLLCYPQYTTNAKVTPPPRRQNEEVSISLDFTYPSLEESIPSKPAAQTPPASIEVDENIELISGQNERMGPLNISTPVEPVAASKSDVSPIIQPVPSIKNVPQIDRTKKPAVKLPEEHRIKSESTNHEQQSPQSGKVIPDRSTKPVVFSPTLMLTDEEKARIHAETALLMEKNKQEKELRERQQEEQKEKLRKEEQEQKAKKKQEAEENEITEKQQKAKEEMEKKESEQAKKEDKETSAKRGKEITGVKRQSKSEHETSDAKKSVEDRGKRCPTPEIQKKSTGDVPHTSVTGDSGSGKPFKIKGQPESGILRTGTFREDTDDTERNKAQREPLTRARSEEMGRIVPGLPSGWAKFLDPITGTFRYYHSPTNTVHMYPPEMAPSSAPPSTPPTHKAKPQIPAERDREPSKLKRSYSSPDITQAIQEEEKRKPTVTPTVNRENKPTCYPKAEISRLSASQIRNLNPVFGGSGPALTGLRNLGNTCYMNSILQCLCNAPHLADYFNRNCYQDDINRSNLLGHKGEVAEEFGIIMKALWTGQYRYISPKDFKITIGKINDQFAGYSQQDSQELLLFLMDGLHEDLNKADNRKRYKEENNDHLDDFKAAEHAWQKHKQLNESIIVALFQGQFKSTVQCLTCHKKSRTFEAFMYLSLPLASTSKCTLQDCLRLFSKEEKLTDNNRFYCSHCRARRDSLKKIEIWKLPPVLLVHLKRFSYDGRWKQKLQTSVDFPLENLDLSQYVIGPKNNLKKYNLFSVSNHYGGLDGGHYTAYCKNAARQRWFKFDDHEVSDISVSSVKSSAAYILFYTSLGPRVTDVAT
Outline: as §1

Measured: log2 ratio of Biotin-Ahx-Ub-VS probe labelling

USP54, sequence (Q70EL1 whole entry): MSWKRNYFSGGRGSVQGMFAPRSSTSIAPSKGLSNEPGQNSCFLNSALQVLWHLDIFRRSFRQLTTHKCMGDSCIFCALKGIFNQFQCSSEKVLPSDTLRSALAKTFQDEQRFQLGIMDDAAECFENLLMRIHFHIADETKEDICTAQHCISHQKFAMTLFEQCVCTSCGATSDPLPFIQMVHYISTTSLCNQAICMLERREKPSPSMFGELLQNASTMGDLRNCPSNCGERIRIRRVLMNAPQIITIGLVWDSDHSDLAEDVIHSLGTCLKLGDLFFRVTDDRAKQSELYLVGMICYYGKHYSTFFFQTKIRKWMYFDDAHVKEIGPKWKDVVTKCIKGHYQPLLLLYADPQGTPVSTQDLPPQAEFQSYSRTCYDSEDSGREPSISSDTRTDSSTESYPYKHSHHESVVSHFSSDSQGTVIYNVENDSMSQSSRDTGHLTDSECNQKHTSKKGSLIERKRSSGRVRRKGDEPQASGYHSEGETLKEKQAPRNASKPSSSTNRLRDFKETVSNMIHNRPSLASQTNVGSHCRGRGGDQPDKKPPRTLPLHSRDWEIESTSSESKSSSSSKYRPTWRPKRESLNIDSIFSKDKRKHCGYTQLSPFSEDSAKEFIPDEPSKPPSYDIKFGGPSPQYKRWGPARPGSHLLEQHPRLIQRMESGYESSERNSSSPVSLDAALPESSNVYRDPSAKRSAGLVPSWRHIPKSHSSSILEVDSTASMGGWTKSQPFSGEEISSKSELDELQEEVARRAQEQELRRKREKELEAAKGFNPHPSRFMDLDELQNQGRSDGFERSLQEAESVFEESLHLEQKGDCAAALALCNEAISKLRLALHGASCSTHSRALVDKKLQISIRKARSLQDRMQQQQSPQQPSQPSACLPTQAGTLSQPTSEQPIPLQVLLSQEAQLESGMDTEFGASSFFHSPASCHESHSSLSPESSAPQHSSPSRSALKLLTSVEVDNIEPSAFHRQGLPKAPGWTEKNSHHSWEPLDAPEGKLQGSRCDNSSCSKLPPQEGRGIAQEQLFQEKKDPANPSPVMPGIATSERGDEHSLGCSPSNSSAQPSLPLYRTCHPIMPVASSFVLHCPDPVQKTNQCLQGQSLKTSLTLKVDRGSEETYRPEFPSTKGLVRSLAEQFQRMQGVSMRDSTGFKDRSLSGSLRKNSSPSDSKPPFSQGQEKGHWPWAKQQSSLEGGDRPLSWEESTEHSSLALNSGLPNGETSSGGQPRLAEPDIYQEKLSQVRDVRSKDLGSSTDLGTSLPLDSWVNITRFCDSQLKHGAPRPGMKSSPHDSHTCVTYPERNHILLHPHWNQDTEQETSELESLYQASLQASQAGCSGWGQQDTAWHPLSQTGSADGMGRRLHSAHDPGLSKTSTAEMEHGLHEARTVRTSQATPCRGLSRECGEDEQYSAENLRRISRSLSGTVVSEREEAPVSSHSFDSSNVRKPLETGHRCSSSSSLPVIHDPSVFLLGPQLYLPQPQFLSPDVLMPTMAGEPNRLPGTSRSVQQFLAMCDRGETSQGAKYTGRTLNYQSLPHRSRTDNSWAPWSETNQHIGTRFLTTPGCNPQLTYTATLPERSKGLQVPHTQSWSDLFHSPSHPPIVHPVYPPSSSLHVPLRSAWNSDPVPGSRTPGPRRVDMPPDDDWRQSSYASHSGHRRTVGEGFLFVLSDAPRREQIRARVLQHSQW
USP7, sequence (Q93009 whole entry, looked up): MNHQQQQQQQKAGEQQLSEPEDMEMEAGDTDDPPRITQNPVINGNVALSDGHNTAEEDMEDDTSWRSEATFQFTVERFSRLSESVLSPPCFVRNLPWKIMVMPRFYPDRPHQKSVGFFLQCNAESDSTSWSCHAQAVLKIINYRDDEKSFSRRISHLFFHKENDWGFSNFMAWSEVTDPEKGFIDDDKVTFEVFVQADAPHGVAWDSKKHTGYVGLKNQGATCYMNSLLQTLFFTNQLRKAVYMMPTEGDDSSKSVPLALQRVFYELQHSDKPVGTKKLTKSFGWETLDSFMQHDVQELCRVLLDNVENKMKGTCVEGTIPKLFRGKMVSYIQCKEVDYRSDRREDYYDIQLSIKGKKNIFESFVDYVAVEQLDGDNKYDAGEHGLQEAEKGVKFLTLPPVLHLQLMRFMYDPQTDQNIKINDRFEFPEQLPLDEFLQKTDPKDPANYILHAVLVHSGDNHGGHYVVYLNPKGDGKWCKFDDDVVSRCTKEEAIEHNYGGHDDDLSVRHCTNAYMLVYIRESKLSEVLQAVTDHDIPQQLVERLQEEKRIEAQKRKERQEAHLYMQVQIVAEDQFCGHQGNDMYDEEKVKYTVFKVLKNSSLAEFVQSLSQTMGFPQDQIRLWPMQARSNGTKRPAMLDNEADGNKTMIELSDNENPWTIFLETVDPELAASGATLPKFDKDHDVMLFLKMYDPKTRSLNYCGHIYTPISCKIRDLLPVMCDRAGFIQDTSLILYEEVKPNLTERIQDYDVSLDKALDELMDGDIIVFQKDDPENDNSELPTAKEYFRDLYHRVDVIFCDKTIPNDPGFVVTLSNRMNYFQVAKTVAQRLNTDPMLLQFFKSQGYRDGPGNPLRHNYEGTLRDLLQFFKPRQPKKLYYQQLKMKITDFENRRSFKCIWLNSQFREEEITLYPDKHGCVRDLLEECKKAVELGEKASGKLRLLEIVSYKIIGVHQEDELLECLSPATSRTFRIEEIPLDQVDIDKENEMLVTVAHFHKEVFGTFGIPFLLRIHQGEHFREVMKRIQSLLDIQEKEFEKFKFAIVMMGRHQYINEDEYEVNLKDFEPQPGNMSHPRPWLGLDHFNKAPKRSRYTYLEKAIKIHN
USP46, sequence (P62068 whole entry): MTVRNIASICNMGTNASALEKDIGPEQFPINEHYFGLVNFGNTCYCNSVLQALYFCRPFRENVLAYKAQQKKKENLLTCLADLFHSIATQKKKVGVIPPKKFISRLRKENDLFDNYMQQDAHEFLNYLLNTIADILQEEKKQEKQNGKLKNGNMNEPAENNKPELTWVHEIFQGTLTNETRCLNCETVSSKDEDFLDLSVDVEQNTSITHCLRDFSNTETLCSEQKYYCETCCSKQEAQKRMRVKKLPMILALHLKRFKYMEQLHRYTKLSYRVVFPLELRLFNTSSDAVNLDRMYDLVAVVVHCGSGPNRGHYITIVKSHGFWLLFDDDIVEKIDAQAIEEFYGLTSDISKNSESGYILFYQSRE

Cc1cccn2cc(CCNC(=O)CCl)nc12.Cl
inactive: [1] 0.274 | [2] -0.16 | [3] 0.127 | [4] -0.182 | [5] -0.331 | [6] 0.0379 | [7] -0.51 | [8] -0.181
